About 83,000 compounds went through this panel and 20% of them were active in at least one assay; those are over-represented in the sample as a whole.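 Assay: single dose, 48 h. Readout: percent growth (0 = no net growth; negative = cell death). Active: <10.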 Calls of active or inactive are those of the source.
What follows are compounds tested on SK-MEL-2 melanoma (assay: NCI-60 one-dose screen, 48 h (100 = growth as untreated, 0 = no growth, -100 = all killed)). Details: 10 µM.
For `CC(=O)OC/C=C(/C)C[P+](c1ccccc1)(c1ccccc1)c1ccccc1`, the growth was 83.8% (inactive). With `CCOC(=O)c1cc(C(=O)c2cc(OC)cc(OC)c2)n2ncc3ccccc3c12` the growth was 15.4% (inactive). For `C=CCN(CC=C)C(=O)[C@H](CC)[C@@H]1CC[C@@H](C)[C@@H]([C@H](C)[C@@H](O)[C@@H](C)C(=O)[C@H](CC)C2O[C@]3(C=CC(=O)[C@]4(CC[C@@](C)([C@H]5CC[C@](O)(CC)[C@H](C)O5)O4)O3)[C@H](C)C[C@@H]2C)O1` (stereo not given in full), the growth was 22.1% (inactive). For `Cc1c2c(nn1C(=O)c1nn(-c3ccc(Cl)cc3)cc1O)-c1ccccc1CC2`, the growth was 0.774% (active). For `O=C(CCn1cnc2c(cc(-c3ccccc3)n2-c2ccccc2)c1=O)Nc1ccc(F)cc1`, the growth was 84.5% (inactive). With `COc1ccc(-c2onc(N)c2-c2cc(OC)c3c(c2)OCO3)cc1` the growth was 13.6% (inactive). For `CCCN(CCC)C(=O)[C@H](CC)[C@@H]1CC[C@@H](C)[C@@H]([C@H](C)[C@@H](O)[C@@H](C)C(=O)[C@H](CC)C2O[C@]3(C=C[C@@H](O)[C@]4(CC[C@@](C)([C@H]5CC[C@](O)(CC)[C@H](C)O5)O4)O3)[C@H](C)C[C@@H]2C)O1` (stereo not given in full), the growth was 0.709% (active). In the case of `CCOC(=O)c1cc(C(=O)c2cc(OC)c(OC)c(OC)c2)n2c1ccc1c3cccnc3ccc12`, the growth is reported as 40.6% (inactive). In the case of `COc1cc(NC(=O)Nc2cnc(Nc3ccc(N4CCOCC4)cc3)nc2Oc2cccc(OC)c2)cc(OC)c1`, the growth is reported as 40% (inactive). For `Fc1ccc2[nH]cc(-c3nc(-c4ccsc4)cs3)c2c1`, the growth was 87.9% (inactive). With `IC(I)I` the growth was 108% (inactive). For `Cc1ccc(-n2c(C)nn3c(=O)c4c5c(sc4nc23)CN(C)CC5)cc1`, the growth was 95% (inactive). In the case of `CN(C)c1ccc(/C=N/NC(=O)c2ccccc2Nc2cccc(C(F)(F)F)c2)cc1`, the growth is reported as 62.3% (inactive). For `N#CC1=C(N)Oc2cc(N)ccc2C1c1cccnc1` (stereo not given), the growth was 97.4% (inactive). With `O=C(CCCCNC(=O)c1nc(-c2ccccc2)n(-c2ccccc2)n1)NO` the growth was 67.6% (inactive). `COc1ccc(-c2cc(-c3ccc(OC)c(OC)c3)nc(SCCCC(=O)NO)n2)cc1` was tested, and the growth was -5.66% (active). For `COc1cc(C2CC(c3ccccc3)=NN2C(C)=O)cc(OC)c1OC` (stereo not given), the growth was 47.6% (inactive). With `O=C(/C=C/C=C/c1c(C2CC2)nc2ccccc2c1-c1ccc(F)cc1)c1cccs1` the growth was -76.5% (active). In the case of `CC(C)N(CCOc1ccc(-c2nc3sccn3c2-c2ccnc(S(C)(=O)=O)n2)cc1)C(C)C`, the growth is reported as 106% (inactive). With `O=C(Nc1nc(-c2ccccc2)nc2c1sc(=S)n2-c1ccccc1)C(F)(F)F` the growth was 104% (inactive). `O=C(CSc1nnc(-c2ccc(Cl)cc2)o1)Nc1ccc(C(=O)/C=C/c2ccc(Cl)cc2)cc1` was tested, and the growth was 101% (inactive). With `C=CCn1c(SCC(=O)Nc2ccc(C(=O)/C=C/c3ccc(OC)cc3)cc2)nnc1-c1ccc(OC)c(OC)c1` the growth was 89.3% (inactive). For `CN1CCN(CC(=O)Nc2cccc(-n3cc(-c4ccncc4)c(-c4ccc(Cl)c(O)c4)n3)c2)CC1`, the growth was 28.2% (inactive). For `CCc1ccc(C2=NN(c3ccc(S(C)(=O)=O)cc3)C(=O)CC2)cc1`, the growth was 36.9% (inactive). In the case of `Cc1nn(-c2ccc(-c3ccc(OC(F)(F)F)cc3)cc2)c2nc(Cc3ccccc3)nc(N)c12`, the growth is reported as 87.6% (inactive). `Cn1c2ccccc2c2c3[nH][nH]c(=O)c3c3c4ccccc4[nH]c3c21` was tested, and the growth was 10.9% (inactive). `CC[C@H]1OC(=O)[C@H](C)[C@@H](O[C@H]2C[C@@](C)(OC)[C@@H](O)[C@H](C)O2)[C@H](C)[C@@H](O[C@@H]2O[C@H](C)C[C@H](N(C)C)[C@H]2O)[C@](C)(OC)C/C(C)=C2/O[C@@]1(C)C=C2C` was tested, and the growth was -17.3% (active). `C=C(C)[C@@H]1CC[C@]2(COCCC#N)CC[C@]3(C)[C@H](CC[C@@H]4[C@@]5(C)Cc6c([nH]c7ccccc67)C(C)(C)[C@@H]5CC[C@]43C)[C@@H]12` was tested, and the growth was 110% (inactive). `CC(=O)[C@H]1CC[C@]2(C)[C@@H]1CC[C@@H]1[C@@]3(C)CC(CCC#N)(CCC#N)C(=O)C(C)(C)[C@@H]3CC[C@]12C` was tested, and the growth was 102% (inactive). In the case of `O=C1c2ccccc2C(=O)c2c1ccc(C(Br)Br)c2Cl`, the growth is reported as 60.7% (inactive). With `Clc1ccc(/C=C2\CCCC3C2=Nc2ccccc2NC3c2ccc(Cl)cc2)cc1` (stereo not given) the growth was 92.1% (inactive). With `Cc1ccc(/C=C/C(=O)C(=O)/C=C/c2ccc(C)cc2)cc1` the growth was 105% (inactive). In the case of `O=C(Nc1ccccc1)Nc1ncnc2c1ncn2-c1ccccc1`, the growth is reported as 104% (inactive). With `CCn1c(SC/C(=N/O)c2ccccc2)nnc1-c1ccccc1` the growth was 108% (inactive). In the case of `Cc1cc(SCc2ccccc2)nc(N)n1`, the growth is reported as 119% (inactive). For `COc1cc2cc(Oc3ccc(NC(=O)Nc4ccc(Cl)c(C(F)(F)F)c4)cc3)c(C)nc2cc1OC`, the growth was -49.8% (active). In the case of `CCCCCCCCCCCCCCCCCC[n+]1ccc2c(C)c3c(c(C)c2c1)c1cc(O)ccc1n3CC`, the growth is reported as -33.1% (active). In the case of `CN1CCc2c(sc3nc4n(-c5ccc(Cl)cc5)cnn4c(=O)c23)C1`, the growth is reported as 118% (inactive). In the case of `CN1CCc2c(sc3nc4n(-c5ccc(Cl)cc5)c(=O)[nH]n4c(=O)c23)C1`, the growth is reported as 96.5% (inactive). With `C[n+]1c2ccccc2nc2ccccc21` the growth was -24.2% (active).
